Test results published in ChEMBL document CHEMBL3988442, “University of Dundee, Small-Polar-MMV Screening Library” (2021).
Among all 48,000 compounds or so, about 13,000 (27%) showed an effect of 50% or more. The list shows a part of the results.

Each molecule was assayed on Wolbachia pipientis (assay: Anti-Wolbachia Cell-Based Screen). Details: 5 µM.
Format: functional
Parameters: scale not given: in the data most compounds retested in dose-response had high values

Compound | Percent Effect [%]
CNS(=O)(=O)CCN1CC(c2ccccc2)(c2ccccc2)CCC1=O | 8.028
COC1CN(C(=O)OCC(C)C)CCC(=O)N(C)c2ccccc21 (stereo not drawn) | 62.93
COC(C)(C)c1noc(C2(C#N)CCCC2)n1 | -17.37
COCc1cn(CC2CCN(Cc3nc(C)c[nH]3)CC2)nn1 | 122.2
CC1CCCN(C(=O)c2csc(S(N)(=O)=O)c2)CC1 (stereo not drawn) | -10.27
Cc1ccc(C)c(OCCN(C)C(=O)C2CCCN2C(N)=O)c1C (stereo not drawn) | -6.745
Cc1cc(CN2CCC(CNC(=O)c3ccc(O)c(Cl)c3)C2)[nH]n1 (stereo not drawn) | 12.57
O=C(O)C(F)(F)F.O=C(O)C(F)(F)F.c1cnn(CCCO[C@@H]2CC[C@H]3[C@H]2OCCN3CC2CC2)c1 | 100.5
c1ccc(CN2CCCC2Cn2cncn2)nc1 (stereo not drawn) | -0.04189
Cc1cccc(CN2CCCC(O)(CNCCc3c[nH]cn3)C2=O)c1 (stereo not drawn) | 23.49
COc1cccc(CN(C(=O)Nc2nncs2)C2CCC(O)CC2)c1 (stereo not drawn) | 4.875
COC(=O)C1CCCN1C(=O)c1ccc(-n2nc(C)cc2C)cc1 (stereo not drawn) | -11.77
COc1cc2c(cc1OC)CN(Cc1ncccc1C(=O)O)CC2 | -6.886
CCc1c(C)sc(NC(=O)CN2CCN(CC)CC2)c1C(=O)OC | -10.89
COCC1CN(Cc2cccc(C#N)c2)Cc2nccn2C1 (stereo not drawn) | 107.2
COc1cc(C2(C(=O)NCC(=O)NC3CC3)CC2)ccc1C | 9.021
O=C(NCCO)Nc1ccc(Br)c(F)c1 | -6.574
O=C1N(CC2CC2)CCCC1(O)CN1CCc2[nH]ncc2C1 (stereo not drawn) | -6.967
Cc1cc(CN2CCC(C3CCN(CCc4ccccc4)C3)CC2)[nH]n1 (stereo not drawn) | -6.326
CC(=O)N1CCN(c2cc(-n3cnc(C)c3C)nc(C)n2)CC1 | -7.107
CC1(C)CC(N(Cc2ccccc2)Cc2ncc[nH]2)CC(C)(C)N1.O=C(O)CC(O)(CC(=O)O)C(=O)O | 109.1
CNC(=O)c1noc(Cn2ncc3ccccc3c2=O)n1 | -3.773
COc1ccc(CN2CCN(C(C)c3nc(C4CC4)no3)CC2)cc1 (stereo not drawn) | 8.61
O=C(CCc1nnc2ccccn2c1=O)NCc1ccco1 | 105.9

Compound | Percent Effect [%]
CC(C)(C)c1n[nH]c(C2CN(Cc3ncc[nH]3)CCO2)n1 (stereo not drawn) | -4.416
COc1ncc(C)cc1NC(=O)COCC(F)(F)F | -3.698
Cc1nc(CN(C)C2CCN(Cc3ccc(Cl)s3)C2)no1 (stereo not drawn) | 99.87
CC(C)c1nc(C2CCCN2c2ccnc(C3CCCC3)n2)no1 (stereo not drawn) | 0.08889
Cc1cc(C)c2ncn(CCOCCO)c(=O)c2c1 | -8.527
CN1C(=O)CO[C@H](c2ccc(NC(=O)Nc3ccccc3)cc2)[C@H]1CO | -13.1
CC(C)c1cc(C(=O)NCCn2nc3ccccn3c2=O)n[nH]1 | 7.227
CC1CCCCN1C(=O)Cn1cc(I)cn1 (stereo not drawn) | 11.08
Cc1cnn(CC2CN(Cc3cccc(OCC(N)=O)c3)CCO2)c1 (stereo not drawn) | -6.391
c1ccc2sc(CN3CCOC(Cn4cncn4)C3)nc2c1 (stereo not drawn) | -2.125
CC(=O)N(C)Cc1ncn2c1CN(C(=O)CC1CC1)CCC2 | 104.9
CCC(CO)N(Cc1ccco1)C(=O)c1ccccc1NC (stereo not drawn) | -1.044
Cc1n[nH]c2ncc(CNC3CCCN(c4ncccn4)C3)cc12.Cl (stereo not drawn) | -16.46
O=C(Nc1cnn(CCN2CCOCC2)c1)c1cc(F)ccc1F | -10.74
COc1ccc(OC)c(NC(=O)c2nc3ccccc3n(C)c2=O)c1 | 10.54
Cc1cc(C)n(C2CN(Cc3noc(-c4ccccc4)n3)C2)n1 | -5.64
Cc1ccc2c(n1)N(C)CCN(C(=O)NC1CC1)C2.O=C(O)C(F)(F)F | 4.586
Cc1cnn(CC(=O)NCC2(O)CCCc3ccccc32)c1 (stereo not drawn) | -1.481
CCN(CC)C(=O)c1ccc(Cl)c(NC(=O)c2csnn2)c1 | 102.3
CCCn1cnnc1-c1nc2c([nH]1)CC(c1ccc(Cl)cc1)CNC2=O (stereo not drawn) | 14.47
Cn1ccc(C(=O)N2CCN(c3cc(C#N)ccn3)CC2)cc1=O | 6.84
O=C(O)C(F)(F)F.O=C1CC(c2ccccc2)C2(CCN(Cc3nccs3)CC2)N1 (stereo not drawn) | 100.6
c1cc(C2CCCN2CC2CC2)n[nH]1 (stereo not drawn) | 189.2
O=C(Nc1ccc(F)cc1-c1nc(C2CC2)no1)N1CC[C@@H](O)C1 | 96.09
